Test results reported in PubChem BioAssay (NCI).
About 79,000 compounds went through this panel and 15% of them were active in at least one assay; those are over-represented in the sample as a whole. A number with no mark means an inactive call. Activity calls are given as the source filed them. Cut-off read from the data, not from the text of the source: active = growth inhibition above about 70%; inactive = the rest.

Assays:
[1] = NCI Yeast Anticancer Drug Screen. Data for the rad50 strain (AID 155);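 note: 0% = growth of vehicle-only cultures of the same strain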; details: S. cerevisiae rad50 strain growth inhibition; at 50.0 µM; stronger effect = higher value
Summary of the method: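 Compounds were tested on a yeast strain with an engineered DNA damage repair alteration; the reported value is growth inhibition normalised to vehicle treatment.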

[2] = NCI Yeast Anticancer Drug Screen. Data for the mec2-1 strain (AID 157); details: S. cerevisiae mec2-1 strain, at 50.0 µM, stronger effect = higher value
Summary of the method: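 Strain: mec2-1 (DNA repair/cell cycle alteration). Compound exposure, then growth measured; inhibition expressed relative to vehicle.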

[3] = NCI Yeast Anticancer Drug Screen. Data for the sgs1 mgt1 strain (AID 161);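 note: 0% = growth of cultures given vehicle only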; details: S. cerevisiae sgs1 mgt1 strain, at 50.0 µM, stronger effect = higher value
Summary of the method: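 Mutant yeast exposed to compound; growth scored against vehicle-only wells.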

[4] = NCI Yeast Anticancer Drug Screen. Data for the cln2 rad14 strain (AID 165);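 note: 0% = growth equal to vehicle treated cultures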; details: S. cerevisiae cln2 rad14 strain, at 50.0 µM, stronger effect = higher value
Summary of the method: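 Compounds are applied to the cln2 rad14 yeast strain, and growth is then compared with that of vehicle-treated cultures to give inhibition.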

[5] = NCI Yeast Anticancer Drug Screen. Data for the bub3 strain (AID 167); details: S. cerevisiae bub3 mutant strain, at 50.0 µM, stronger effect = higher value
Summary of the method: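 Growth of a checkpoint-deficient yeast mutant is measured after compound exposure. Values represent inhibition relative to vehicle.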

[6] = NCI Yeast Anticancer Drug Screen. Data for the mlh1 rad18 strain (AID 175); details: S. cerevisiae mlh1 rad18 strain growth inhibition; at 50.0 µM; stronger effect = higher value
Summary of the method: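 Read-out is yeast growth inhibition, calculated against vehicle-only controls. The compound was applied to a strain engineered with DNA damage repair alterations.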

Structure (SMILES)	growth inhibition [1]	growth inhibition [2]	growth inhibition [3]	growth inhibition [4]	growth inhibition [5]	growth inhibition [6]
O=C(CSc1nc(-c2ccccc2)c(-c2ccccc2)[nH]1)NNC(=S)Nc1ccccc1	6.45%	0.5%	-7.15%	-26.3%	54.5%	3%
Cc1[nH]c(=S)[nH]c(=O)c1CCC(C)C	9.5%	14.8%	14.1%	52.1%	37.8%	6.5%
CC(=O)CC(=O)C(F)(F)F	14%	-3.35%	-20.5%	9.8%	7.3%	4.75%
CCc1cc(O)c([N+](=O)[O-])cc1[N+](=O)[O-]	-15.7%	-3.95%	21.1%	-34.8%	-17.2%	-7.95%
Cc1cccc(NC(=O)C(C)C)c1	24.3%	19.4%	11.8%	-2.35%	-43.9%	-33%
Cc1cc(=O)[nH]c(NNC(C#N)c2ccc([N+](=O)[O-])cc2)n1 (stereo not given)	-18.5%	0.35%	-36.1%	-8.8%	-30.6%	-50.9%
O=C(CCN1CCOCC1)c1csc2ccccc12	27.6%	36.9%	12.9%	14.9%	-5.35%	17.8%
CCOC(=O)C(NC(=O)c1ccccc1)(Nc1ccc(S(=O)(=O)Nc2ncccn2)cc1)C(F)(F)F (stereo not given)	1.1%	-17.4%	-16.8%	-4.55%	-12.7%	16.9%
Cc1ccc(N2P(N(C)C)N(c3ccc(C)cc3)P2(=O)N(C)C)cc1 (stereo not given)	12.4%	22.4%	9.45%	-5.6%	3.6%	6.4%
CC12C3CC4C5CC(C(C53)[C@@H]1NCc1ccccc1)C42 (stereo not given in full)	44.8%	6.8%	19.2%	35.4%	32.9%	21.9%
CC(=O)Nc1ccc2ccc3ccccc3c2c1	37%	9.25%	15.8%	-19.1%	-4.35%	23.7%
O=C(CSc1nnc(-c2ccc(N=Cc3ccc(Cl)cc3)cc2)o1)Nc1ccc(Cl)cc1	3.1%	-41%	-2.25%	-66%	-11.8%	0%
Cc1ccc(S(=O)(=O)Nc2ccc3nc(C)oc3c2)cc1	26.4%	-18.1%	44.1%	14.7%	45%	17%
c1cc2cc(c1)CNCCNCCNCc1cccc(c1)CNCCNCCNC2	-22.4%	-17.4%	-30.6%	16.9%	6%	-2.9%
CC(C)(CCCCC(C)(C)NC1=NCCO1)NC1=NCCO1	-0.2%	-8.8%	9.9%	-20.6%	-4.45%	-9.4%
CCOC(=O)C(C)(/C=N/NS(=O)(=O)c1ccc(C)cc1)c1ccccc1 (stereo not given)	5.2%	10.7%	9.15%	5.7%	15.9%	14.3%
CC1=CC(=O)C(CCC#N)C(C)(C)C1 (stereo not given)	-8.6%	-17.9%	-1.75%	-36.9%	5.85%	-0.4%
Cc1nc2c3c4c(sc3nc(C)n2n1)CCCC4	1%	10.3%	22.2%	80.4% (active)	7.3%	12%
O=C(/C=C/c1ccccc1)NCC(O)CO (stereo not given)	7.1%	-2.95%	-3.65%	-0.3%	0.5%	11.7%
CC(C)(C)OC[C@H](O)CC#N	-8.2%	-61.4%	-36.1%	-20.4%	-30.8%	-26.4%

Structure (SMILES)	growth inhibition [1]	growth inhibition [2]	growth inhibition [3]	growth inhibition [4]	growth inhibition [5]	growth inhibition [6]
O=C(NCCCl)Nc1cccc2c1CCC2	-11.1%	-0.7%	-9.5%	-47.3%	-23.1%	-4.8%
COc1ccc(N=Nc2c(C)nn(C(=O)c3ccncc3)c2C)cc1	-21.9%	-3.75%	13.4%	-1.2%	11.4%	-10.1%
O=C(Nc1nc2ccsc2s1)c1ccccc1	-15.8%	-3%	-4%	-34.9%	-8%	-10.8%
CCCNS(=O)(=O)c1nc2ccccc2s1	-26%	-15.2%	-5.6%	-22.1%	2.65%	-20.8%
C/C(=N/NC(N)=O)C1=CCCCC1	-7%	7.3%	6.35%	4.1%	0.7%	7.4%
CCOC(=O)c1ccc(/C(C)=N/NC(N)=S)cc1	7.35%	3.8%	21%	15.4%	5.35%	-9.5%
Cc1cc(C)[n+](C)c(/C=C\c2ccc(Cl)cc2)n1	7.3%	-6.95%	10.8%	3%	-4.45%	12.9%
CNC(CCNCCc1ccccc1)CNCCc1ccccc1 (stereo not given)	44.1%	4.8%	22.8%	3.85%	5.7%	22.2%
CCCCCCCCCCCl	13.2%	5.85%	28.5%	21.8%	17.6%	25%
CC1(C)COC(c2c(F)cccc2Cl)=N1	3%	-13.8%	6.2%	22.4%	11.7%	13.2%
COc1ccc(-n2c(N)c(C#N)c(C#N)c2-c2cccc([N+](=O)[O-])c2)cc1	6%	9.75%	-62.8%	-3.1%	-18.9%	-48.5%
O=[N+]([O-])c1ccc(S(=O)(=O)c2ccc(N=Cc3ccc(C=Nc4ccc(S(=O)(=O)c5ccc([N+](=O)[O-])cc5)cc4)cc3)cc2)cc1	6.85%	3.25%	1.15%	-5.45%	-4.55%	-5.85%
O=C1CN(C(=O)c2ccccc2)C(=S)N1	22.5%	6.7%	11.7%	-17.9%	4.75%	4.5%
Cc1ccc(NC(=O)CCC(=O)C(C#N)c2ccc(Cl)cc2)cc1C (stereo not given)	-8.25%	-7.95%	8.55%	4.75%	8.4%	0.25%
Cn1cnc(CCc2ccccc2)n1	-8.95%	-3.05%	-24.2%	-19%	-24.1%	-11.2%
COC(=O)C1CC2(C(=O)OC)CC(C(=O)OC)(CC(C(=O)OC)C2=O)C1=O (stereo not given)	9.55%	-0.15%	14.1%	11.9%	18.5%	3.55%
CCCCCCCCC(Br)C(Br)CCCCCCCC(=O)N(CCCC)CCCC (stereo not given)	36.9%	10.6%	2.05%	-5.45%	13.8%	8.3%
OCCN1OCCCC1c1ccccc1 (stereo not given)	-0.75%	-14.3%	1.2%	-28.1%	-31.2%	0.1%
O=C(c1ccc(Cl)c(Cl)c1)N1CCCCC1	-1.25%	-7%	13.8%	-48.5%	-12.5%	-6.25%
Cc1ccc(NC(N)=O)cc1	-33.5%	-43.9%	-24.1%	10.7%	-1.05%	-5.9%
